The full list was thinned out, with the strongest signals kept by preference.
Key:
Experiment in all cases: glycan array binding signal (z-score within array); higher = stronger binding
Details in all cases: glycan notation: IUPAC condensed, linker removed
[1] = biological target: Fuc(a1-2)Gal(b1-3)[Fuc(a1-4)]GlcNAc
How it was run: (§1)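 The binding signal is a Z-score computed within each array and averaged over linkers. Arrays of the same protein sequence at different concentrations or buffers were also averaged together. Data originate from 3228 arrays in the Consortium for Functional Glycomics database, kept only where the protein sequence was available.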

Fuc(a1-2)Gal(b1-4)Glc = biological target: Fuc(a1-2)Gal(b1-4)Glc
How it was run: as §1

[2] = biological target: Fuc(a1-2)Gal6S(b1-4)GlcNAc
How it was run: as §1

[3] = biological target: Fuc(a1-2)[Gal(a1-3)]Gal(b1-4)GlcNAc
How it was run: as §1

[4] = biological target: Fuc(a1-2)[Gal(a1-3)]Gal(b1-4)GlcNAc(b1-2)Man(a1-3)[Fuc(a1-2)[Gal(a1-3)]Gal(b1-4)GlcNAc(b1-2)Man(a1-6)]Man(b1-4)GlcNAc(b1-4)GlcNAc
How it was run: as §1

[5] = biological target: Fuc(a1-2)[Gal(a1-3)]Gal(b1-4)GlcNAc(b1-3)GalNAc
How it was run: as §1

[6] = biological target: Fuc(a1-2)[Gal(a1-3)]Gal(b1-4)[Fuc(a1-3)]Glc
How it was run: as §1

[7] = biological target: Fuc(a1-2)[GalNAc(a1-4)]Gal(b1-4)GlcNAc
How it was run: as §1

[8] = biological target: Fuc(a1-3)[Gal(b1-4)]Glc6S
How it was run: as §1

[9] = biological target: Gal(a1-3)Fuc(a1-2)Gal(b1-4)GlcNAc(b1-3)[Gal(a1-3)Fuc(a1-2)Gal(b1-4)GlcNAc(b1-6)]GalNAc
How it was run: as §1

Gal(a1-3)Gal(b1-4)GlcNAc = biological target: Gal(a1-3)Gal(b1-4)GlcNAc
How it was run: as §1

[10] = biological target: Gal(a1-4)Gal(b1-3)GlcNAc(b1-2)Man(a1-3)[Gal(a1-4)Gal(b1-3)GlcNAc(b1-2)Man(a1-6)]Man(b1-4)GlcNAc(b1-4)GlcNAc
How it was run: as §1

Gal(a1-4)GlcNAc = biological target: Gal(a1-4)GlcNAc
How it was run: as §1

[11] = biological target: Gal(b1-3)Gal(b1-4)GlcNAc(b1-2)Man(a1-3)[Gal(b1-3)Gal(b1-4)GlcNAc(b1-2)Man(a1-6)]Man(b1-4)GlcNAc(b1-4)GlcNAc
How it was run: as §1

Gal(b1-3)GlcNAc = biological target: Gal(b1-3)GlcNAc
How it was run: as §1

[12] = biological target: Gal(b1-3)GlcNAc(b1-2)Man(a1-3)[Gal(b1-3)GlcNAc(b1-2)Man(a1-6)]Man(b1-4)GlcNAc(b1-4)[Fuc(a1-6)]GlcNAc
How it was run: as §1

[13] = biological target: Gal(b1-3)GlcNAc(b1-3)Gal(b1-4)GlcNAc
How it was run: as §1

[14] = biological target: Gal(b1-3)[Fuc(a1-4)]GlcNAc(b1-2)Man(a1-3)[Gal(b1-3)[Fuc(a1-4)]GlcNAc(b1-2)Man(a1-6)]Man(b1-4)GlcNAc(b1-4)[Fuc(a1-6)]GlcNAc
How it was run: as §1

[15] = biological target: Gal(b1-4)GlcNAc(b1-3)Gal(b1-4)Glc
How it was run: as §1

[16] = biological target: Gal(b1-4)GlcNAc(b1-3)GalNAc
How it was run: as §1

[17] = biological target: GalNAc(a1-3)Fuc(a1-2)Gal(b1-4)GlcNAc(b1-3)[GalNAc(a1-3)Fuc(a1-2)Gal(b1-4)GlcNAc(b1-6)]GalNAc
How it was run: as §1

GalNAc(b1-4)Gal(b1-4)Glc = biological target: GalNAc(b1-4)Gal(b1-4)Glc
How it was run: as §1

GlcA(b1-3)Gal = biological target: GlcA(b1-3)Gal
How it was run: as §1

GlcNAc(b1-3)Gal(b1-4)Glc = biological target: GlcNAc(b1-3)Gal(b1-4)Glc
How it was run: as §1

Kdn(a2-3)Gal(b1-4)Glc = biological target: Kdn(a2-3)Gal(b1-4)Glc
How it was run: as §1

Kdn(a2-6)Gal(b1-4)GlcNAc = biological target: Kdn(a2-6)Gal(b1-4)GlcNAc
How it was run: as §1

[18] = biological target: Neu5Ac(a2-3)Gal(b1-4)GlcNAc(b1-3)Gal(b1-4)[Fuc(a1-3)]GlcNAc
How it was run: as §1

[19] = biological target: Neu5Ac(a2-3)[GalNAc(b1-4)]Gal(b1-4)GlcNAc(b1-3)GalNAc
How it was run: as §1

Neu5Ac(a2-6)GalNAc = biological target: Neu5Ac(a2-6)GalNAc
How it was run: as §1

[20] = biological target: Neu5Ac9Ac(a2-3)Gal(b1-4)GlcNAc
How it was run: as §1

[21] = biological target: Neu5Gc(a2-3)Gal(b1-4)GlcNAc
How it was run: as §1

[22] = biological target: Neu5Gc(a2-6)Gal(b1-4)GlcNAc
How it was run: as §1

B1: SCA (Schizophyllum commune) (protein)
chain: MGIDQGVYLITNAGSGTAATLKDGYVKGWERIKGKEQLNQLWFVKSVKTSASDPGYAAFNLATNKVLDLEKGLADRGTPILGWDYHEGDNQHWVIKKQADGKYYKIQSVKTQTFVDLNNGGKDNGTKIQGWVGSWDETNSHQRWVFNQFSATGSRIKSILDTHPKIHGKVIVEWPDRIYFTPDQYIFEAIWAKTGLADIKPRDPLFQSEAYEKVFKGWVVSRAQEIIKVDGFDILVGSLSLVEKSTQKIKVLDVSVRTSDDKSPDLSQIVFFDPESGRTLVDIPEGYEVNSVII
[1]
  glycan array binding signal (z-score): -0.163
Fuc(a1-2)Gal(b1-4)Glc
  glycan array binding signal (z-score): -0.153
[2]
  glycan array binding signal (z-score): -0.161
[3]
  glycan array binding signal (z-score): 5.61
[4]
  glycan array binding signal (z-score): 7.08
[5]
  glycan array binding signal (z-score): 2.52
[6]
  glycan array binding signal (z-score): -0.163
[7]
  glycan array binding signal (z-score): 0.703
[8]
  glycan array binding signal (z-score): -0.16
[9]
  glycan array binding signal (z-score): 6.72
Gal(a1-3)Gal(b1-4)GlcNAc
  glycan array binding signal (z-score): 8.25
[10]
  glycan array binding signal (z-score): 3.68
Gal(a1-4)GlcNAc
  glycan array binding signal (z-score): -0.135
[11]
  glycan array binding signal (z-score): 11.4
Gal(b1-3)GlcNAc
  glycan array binding signal (z-score): -0.162
[12]
  glycan array binding signal (z-score): -0.159
[13]
  glycan array binding signal (z-score): -0.158
[14]
  glycan array binding signal (z-score): -0.054
[15]
  glycan array binding signal (z-score): -0.16
[16]
  glycan array binding signal (z-score): -0.159
[17]
  glycan array binding signal (z-score): 0.835
GalNAc(b1-4)Gal(b1-4)Glc
  glycan array binding signal (z-score): -0.162
GlcA(b1-3)Gal
  glycan array binding signal (z-score): 8.44
GlcNAc(b1-3)Gal(b1-4)Glc
  glycan array binding signal (z-score): -0.158
Kdn(a2-3)Gal(b1-4)Glc
  glycan array binding signal (z-score): -0.152
Kdn(a2-6)Gal(b1-4)GlcNAc
  glycan array binding signal (z-score): -0.162
[18]
  glycan array binding signal (z-score): -0.164
[19]
  glycan array binding signal (z-score): -0.161
Neu5Ac(a2-6)GalNAc
  glycan array binding signal (z-score): -0.162
[20]
  glycan array binding signal (z-score): -0.16
[21]
  glycan array binding signal (z-score): -0.161
[22]
  glycan array binding signal (z-score): -0.162

From the supplement of paper PMC8728848
